Results taken from PubChem BioAssay (NCI).
This is part of a sample that, as a whole, favours compounds with a hit. Of some 83,000 tested, about 20% had one in any assay.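 Single-dose data. Exposure time 48 hours. Values below 10 considered active.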 Active and inactive are the calls of the source.

Assays:
Test in all cases: NCI-60 one-dose screen, 48 h (100 = growth as untreated, 0 = no growth, -100 = all killed)
RPMI-8226 leukemia = conditions: 10 µM unless noted
OVCAR-8 ovarian = conditions: 10 µM unless noted
OVCAR-5 ovarian = conditions: 10 µM unless noted
OVCAR-4 ovarian = conditions: 10 µM unless noted
SK-OV-3 ovarian = conditions: 10 µM unless noted
OVCAR-3 ovarian = conditions: 10 µM unless noted
HS 578T breast = conditions: 10 µM unless noted
NCI/ADR-RES ovarian = conditions: 10 µM unless noted
T-47D breast = conditions: 10 µM unless noted
BT-549 breast = conditions: 10 µM unless noted
MDA-MB-435 melanoma = conditions: 10 µM unless noted
SW-620 colon = conditions: 10 µM unless noted
MCF7 breast = conditions: 10 µM
HCT-116 colon = conditions: 10 µM unless noted
HCC-2998 colon = conditions: 10 µM unless noted
KM12 colon = conditions: 10 µM unless noted
IGROV1 ovarian = conditions: 10 µM unless noted

Measured: growth

CCOc1ccc2nc(C)cc(Nc3ccc(Br)cc3)c2c1
inactive: RPMI-8226 leukemia 82.6% | OVCAR-8 ovarian 97.9% | OVCAR-5 ovarian 97.7% | OVCAR-4 ovarian 82.2% | SK-OV-3 ovarian 101% | OVCAR-3 ovarian 107% | HS 578T breast 117% | NCI/ADR-RES ovarian 95.4% | T-47D breast 97.1% | BT-549 breast 108% | MDA-MB-435 melanoma 110% | SW-620 colon 94.8% | MCF7 breast 76.6% | HCT-116 colon 80.4% | HCC-2998 colon 117% | KM12 colon 108%

CC(=O)O[C@@H]1/C=C/C(=O)N[C@@H](C)CCC/C=C/[C@@H]2CCC[C@H]21
inactive: RPMI-8226 leukemia 87.5% | OVCAR-8 ovarian 99.4% | OVCAR-5 ovarian 87.8% | OVCAR-4 ovarian 109% | SK-OV-3 ovarian 103% | OVCAR-3 ovarian 106% | HS 578T breast 133% | NCI/ADR-RES ovarian 101% | T-47D breast 98.6% | BT-549 breast 117% | MDA-MB-435 melanoma 106% | SW-620 colon 112% | MCF7 breast 98.8% | HCT-116 colon 104% | HCC-2998 colon 98.5% | KM12 colon 108%

Nc1ccc(C2c3ccccc3Oc3ccccc32)cc1
inactive: RPMI-8226 leukemia 94% | OVCAR-8 ovarian 102% | OVCAR-5 ovarian 101% | OVCAR-4 ovarian 105% | SK-OV-3 ovarian 98.3% | IGROV1 ovarian 91.8% | OVCAR-3 ovarian 96.4% | NCI/ADR-RES ovarian 100% | BT-549 breast 109% | MDA-MB-435 melanoma 104% | SW-620 colon 101% | MCF7 breast 104% | HCT-116 colon 97.8% | HCC-2998 colon 117% | KM12 colon 103%

O=C(Cc1ccccc1)NC(c1ccc(Cl)cc1)c1c(O)ccc2ccccc12 (stereo unspecified)
active: RPMI-8226 leukemia -20.8% | OVCAR-8 ovarian 5.43% | OVCAR-3 ovarian -22.9% | NCI/ADR-RES ovarian 9.15% | MDA-MB-435 melanoma 6.36% | MCF7 breast 8.18% | HCT-116 colon 2.62%
inactive: OVCAR-5 ovarian 45.7% | OVCAR-4 ovarian 21.7% | SK-OV-3 ovarian 36.1% | HS 578T breast 54.1% | T-47D breast 10.8% | BT-549 breast 50% | SW-620 colon 17.5% | HCC-2998 colon 24.8% | KM12 colon 15.1%

O=C(Nc1nc2c(s1)CCc1c-2c(Br)n(Cc2ccccc2)c1Br)c1ccccc1
inactive: RPMI-8226 leukemia 63.2% | OVCAR-8 ovarian 45.4% | OVCAR-5 ovarian 79.9% | SK-OV-3 ovarian 57.2% | OVCAR-3 ovarian 62.3% | HS 578T breast 47.9% | NCI/ADR-RES ovarian 61.8% | T-47D breast 46.4% | BT-549 breast 52.8% | MDA-MB-435 melanoma 56.1% | SW-620 colon 69.2% | MCF7 breast 51.5% | HCT-116 colon 69.9% | HCC-2998 colon 99.1% | KM12 colon 65.5%
active: OVCAR-4 ovarian -3.77%

CN(C)/C=C1\SC(=Nc2ccc(Cl)cc2)NC1=O
inactive: RPMI-8226 leukemia 108% | OVCAR-8 ovarian 97.8% | OVCAR-5 ovarian 96% | OVCAR-4 ovarian 108% | SK-OV-3 ovarian 104% | IGROV1 ovarian 102% | OVCAR-3 ovarian 107% | HS 578T breast 95.5% | NCI/ADR-RES ovarian 102% | BT-549 breast 104% | MDA-MB-435 melanoma 104% | SW-620 colon 99.9% | MCF7 breast 91% | HCT-116 colon 104% | HCC-2998 colon 104% | KM12 colon 106%

O=C1c2ccc3c4c(ccc(c24)C(=O)N1CCCCO)C(=O)N(CCCCO)C3=O
inactive: RPMI-8226 leukemia 16.8% | OVCAR-8 ovarian 75.4% | OVCAR-5 ovarian 106% | OVCAR-4 ovarian 42.4% | SK-OV-3 ovarian 85.1% | OVCAR-3 ovarian 32.9% | HS 578T breast 78.2% | NCI/ADR-RES ovarian 82.2% | T-47D breast 87.3% | BT-549 breast 63.5% | SW-620 colon 10.6% | MCF7 breast 28.2% | HCT-116 colon 28.4% | HCC-2998 colon 97.2%
active: MDA-MB-435 melanoma 3.2%

CCCCc1c(CCC)c(=N)c2ccccc2n1C
inactive: RPMI-8226 leukemia 29.9% | OVCAR-8 ovarian 65.5% | OVCAR-5 ovarian 99.6% | OVCAR-4 ovarian 73.4% | SK-OV-3 ovarian 99.1% | OVCAR-3 ovarian 90.9% | HS 578T breast 122% | NCI/ADR-RES ovarian 85.4% | T-47D breast 85.9% | BT-549 breast 88.1% | MDA-MB-435 melanoma 64.9% | SW-620 colon 59% | MCF7 breast 50.2% | HCT-116 colon 64.1% | HCC-2998 colon 107% | KM12 colon 77.2%

COc1cccc(C(=O)Cn2cc(/C=C(\C#N)S(=O)(=O)c3ccccc3)c3ccccc32)c1
inactive: RPMI-8226 leukemia 72.2% | OVCAR-8 ovarian 89.3% | OVCAR-5 ovarian 47.9% | OVCAR-4 ovarian 95.6% | SK-OV-3 ovarian 85% | OVCAR-3 ovarian 103% | HS 578T breast 106% | NCI/ADR-RES ovarian 90.6% | T-47D breast 91.6% | BT-549 breast 103% | MDA-MB-435 melanoma 113% | SW-620 colon 95.5% | MCF7 breast 94.5% | HCT-116 colon 83.9% | HCC-2998 colon 91% | KM12 colon 107%

O=C(c1ccccc1)N(C(=S)NCCc1ccc(Cl)cc1)c1ccc(Cl)cc1
inactive: RPMI-8226 leukemia 62.5% | OVCAR-8 ovarian 41.1% | OVCAR-5 ovarian 81.3% | OVCAR-4 ovarian 88.8% | SK-OV-3 ovarian 104% | IGROV1 ovarian 87.4% | OVCAR-3 ovarian 27.7% | HS 578T breast 62.5% | NCI/ADR-RES ovarian 101% | MDA-MB-435 melanoma 37.9% | SW-620 colon 62.8% | MCF7 breast 20.8% | HCT-116 colon 45.3% | HCC-2998 colon 61.9% | KM12 colon 26.8%

CC(=O)n1cc(-c2c[nH]c3ccccc23)c(-c2ccc(Cl)cc2)n1
inactive: RPMI-8226 leukemia 86.5% | OVCAR-8 ovarian 96.8% | OVCAR-5 ovarian 94.2% | OVCAR-4 ovarian 62% | SK-OV-3 ovarian 95.9% | IGROV1 ovarian 74.9% | OVCAR-3 ovarian 90% | HS 578T breast 94% | NCI/ADR-RES ovarian 86.4% | BT-549 breast 76.8% | MDA-MB-435 melanoma 88.5% | SW-620 colon 89% | MCF7 breast 71.5% | HCT-116 colon 61.7% | HCC-2998 colon 109% | KM12 colon 84.8%

COc1ccc(-c2c(-c3ccc(OC)c(O)c3)cnc3ncnn23)cc1
inactive: RPMI-8226 leukemia 108% | OVCAR-8 ovarian 101% | OVCAR-5 ovarian 103% | OVCAR-4 ovarian 104% | SK-OV-3 ovarian 110% | OVCAR-3 ovarian 112% | HS 578T breast 104% | NCI/ADR-RES ovarian 102% | T-47D breast 103% | BT-549 breast 102% | MDA-MB-435 melanoma 108% | SW-620 colon 99.1% | MCF7 breast 95.2% | HCT-116 colon 98% | HCC-2998 colon 109% | KM12 colon 102%

O=C(NC(=S)Nc1cccc(NC(=S)NC(=O)c2ccccc2)c1)c1ccccc1
inactive: RPMI-8226 leukemia 80.9% | OVCAR-8 ovarian 31.6% | OVCAR-5 ovarian 116% | OVCAR-4 ovarian 16.4% | SK-OV-3 ovarian 44.1% | IGROV1 ovarian 69.1% | OVCAR-3 ovarian 65.1% | HS 578T breast 18.7% | NCI/ADR-RES ovarian 60.1% | MDA-MB-435 melanoma 61.4% | SW-620 colon 74.6% | MCF7 breast 58.3% | HCT-116 colon 67.2% | KM12 colon 68%

O=C1c2cc(I)ccc2Oc2cc([N+](=O)[O-])ccc2N1c1ccc(Cl)cc1F
inactive: RPMI-8226 leukemia 87.4% | OVCAR-8 ovarian 91% | OVCAR-5 ovarian 90.5% | OVCAR-4 ovarian 79.4% | SK-OV-3 ovarian 96.1% | IGROV1 ovarian 72.3% | OVCAR-3 ovarian 100% | HS 578T breast 88.6% | NCI/ADR-RES ovarian 89.7% | MDA-MB-435 melanoma 60.4% | SW-620 colon 82.5% | MCF7 breast 80.7% | HCT-116 colon 67.8% | HCC-2998 colon 102% | KM12 colon 81.2%

CCCCN1CCN(c2ccc3nc(-c4ccc5nc(-c6ccc(OCC)cc6)[nH]c5c4)[nH]c3c2)CC1
active: RPMI-8226 leukemia -25.3% | OVCAR-3 ovarian -18% | SW-620 colon 8.61% | MCF7 breast 1.77%
inactive: OVCAR-8 ovarian 70.1% | OVCAR-5 ovarian 135% | OVCAR-4 ovarian 55.2% | IGROV1 ovarian 71.9% | HS 578T breast 74.4% | NCI/ADR-RES ovarian 87.8% | T-47D breast 59.7% | BT-549 breast 83.9% | MDA-MB-435 melanoma 55.1% | HCT-116 colon 21.1% | HCC-2998 colon 90.3% | KM12 colon 49.1%

CN1CCN(Cc2ccc(C(=O)Nc3cncc(C#Cc4cnc5cccnn45)c3)cc2C(F)(F)F)CC1
inactive: RPMI-8226 leukemia 29% | OVCAR-8 ovarian 78.7% | OVCAR-5 ovarian 47.2% | OVCAR-4 ovarian 41.8% | SK-OV-3 ovarian 78.9% | OVCAR-3 ovarian 63.3% | HS 578T breast 54.8% | NCI/ADR-RES ovarian 91.6% | T-47D breast 81.2% | BT-549 breast 78.3% | MDA-MB-435 melanoma 57.7% | SW-620 colon 21.8% | MCF7 breast 20.4% | HCT-116 colon 13% | HCC-2998 colon 90% | KM12 colon 12.7%

O=C(NCc1ccco1)C1CN(c2ccc(Cl)cc2)N(c2ccc(Cl)cc2)C1=O (stereo unspecified)
active: OVCAR-3 ovarian 3.64% | MDA-MB-435 melanoma -32.5%
inactive: RPMI-8226 leukemia 48% | OVCAR-8 ovarian 66.4% | OVCAR-5 ovarian 82.2% | OVCAR-4 ovarian 57.7% | IGROV1 ovarian 46.3% | HS 578T breast 36.7% | NCI/ADR-RES ovarian 24.3% | T-47D breast 43.2% | BT-549 breast 51.9% | SW-620 colon 28.6% | MCF7 breast 14.2% | HCT-116 colon 21.9% | HCC-2998 colon 76.1%

COc1cc(C=C2C(=O)N(C)C(=O)N(C)C2=O)cc(CN2CCCCC2)c1O
inactive: RPMI-8226 leukemia 104% | OVCAR-8 ovarian 105% | OVCAR-5 ovarian 96.9% | OVCAR-4 ovarian 103% | IGROV1 ovarian 104% | OVCAR-3 ovarian 105% | HS 578T breast 96% | NCI/ADR-RES ovarian 105% | T-47D breast 90.2% | BT-549 breast 101% | MDA-MB-435 melanoma 103% | SW-620 colon 104% | MCF7 breast 92.5% | HCT-116 colon 100% | HCC-2998 colon 103% | KM12 colon 103%

O=Cc1c(OCc2cnnn2CC(=O)Nc2ccc(Cl)cc2)ccc2ccccc12
inactive: RPMI-8226 leukemia 105% | OVCAR-8 ovarian 99.2% | OVCAR-5 ovarian 94.8% | OVCAR-4 ovarian 100% | IGROV1 ovarian 96% | OVCAR-3 ovarian 103% | HS 578T breast 101% | NCI/ADR-RES ovarian 102% | T-47D breast 104% | BT-549 breast 90.4% | MDA-MB-435 melanoma 104% | SW-620 colon 99.2% | MCF7 breast 81.5% | HCT-116 colon 104% | HCC-2998 colon 111%
